Test results from PubChem BioAssay (NCI).
The panel holds about 83,000 compounds, 20% with a hit somewhere; the sample as a whole holds those more often.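 Cell lines were cultured in 96-well plates, exposed to a single compound concentration, and assessed for percent growth 48 hours later.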 Activity calls are given as the source filed them. The calls were made as follows: active = growth percent below 10; inactive = the rest.

Tests used:
Assay in all cases: NCI-60 one-dose screen, 48 h (100 = growth as untreated, 0 = no growth, -100 = all killed)
Details in all cases: 10 µM unless noted
[1] = test system: DU-145 prostate
[2] = test system: K-562 leukemia
[3] = test system: MALME-3M melanoma
[4] = test system: MDA-MB-231 breast
[5] = test system: RXF 393 renal
[6] = test system: SF-268 CNS
[7] = test system: SF-295 CNS
[8] = test system: SF-539 CNS
[9] = test system: UACC-257 melanoma

Measured: growth

O=C(CSc1nc2ccccc2c(=O)n1-c1ccccc1)Nc1ccc(S(=O)(=O)Nc2nccs2)cc1
inactive: [1] 84.1% | [2] 58.2% | [3] 88.5% | [4] 74.1% | [5] 76.5% | [6] 44.5% | [7] 98.2% | [8] 69% | [9] 62.8%

COc1cc(NC(=O)Nc2cccc(-c3cc(=O)c4c(OC)c(OC)c(OC)cc4o3)c2)cc(OC)c1OC
inactive: [1] 39.2% | [2] 40% | [3] 52.6% | [4] 47.3% | [5] 15.2% | [6] 49.4% | [7] 47.1% | [8] 47.9% | [9] 74.1%

CCOC(=O)c1cccc(NC2=C(Cl)C(=O)C(C)=C(C)C2=O)c1
active: [2] 0.169%
inactive: [1] 104% | [3] 104% | [4] 28% | [5] 102% | [6] 92.8% | [7] 102% | [8] 95.8% | [9] 93.3%

Cc1cc2nc3c4cc(C#N)ccc4n(CCN(C)C)c3nc2cc1C
active: [1] 5.75% | [2] 3.51% | [3] -68% | [4] 8.68% | [5] -62.1% | [6] -7.74% | [7] -4.33% | [8] -15.2% | [9] -25.5%

CSc1ccc(/C(=N/N=C(N)N)c2ccc(F)cc2)cc1
inactive: [1] 20.9% | [3] 90.4% | [4] 24.2% | [6] 36.3% | [7] 11.8% | [8] 10.4% | [9] 66.1%
active: [2] 0.0764% | [5] -4.77%

CS(=O)(=O)c1ccc(/C(=N/N=C(N)N)c2ccc(F)cc2)cc1
inactive: [1] 106% | [2] 25.1% | [3] 97.4% | [4] 105% | [5] 86.1% | [6] 78.9% | [7] 71% | [8] 99.5% | [9] 76.9%

COc1ccc(C(C)=C(c2ccc(OCCN3CCCCCC3)cc2)c2ccc(OCCN3CCCCCC3)cc2)cc1
active: [1] 6.1% | [2] -32.5% | [3] -86.9% | [4] -60.5% | [5] -82.4% | [6] 4.71% | [7] -86% | [8] -88.4% | [9] -65.5%

CCCCCc1ccc(S(=O)(=O)Nc2cc(-c3csc(N)n3)ccc2OC)cc1
inactive: [1] 107% | [2] 83.9% | [3] 96.1% | [4] 92% | [5] 99.7% | [6] 94.7% | [7] 84.8% | [8] 89.7% | [9] 107%

Cc1[nH]c(C(=O)Nc2ccc(C(=O)NCC3CCNCC3)cc2OC(C)C)c(Cl)c1Cl
inactive: [1] 80.2% | [2] 10.6% | [3] 80.1% | [4] 72.3% | [5] 71.3% | [6] 76.6% | [7] 73.5% | [8] 83.8% | [9] 101%

CCOC(=O)c1cccc(NC2=C(Cl)C(=O)c3nc(C)ccc3C2=O)c1
inactive: [1] 108% | [2] 15.6% | [3] 96.3% | [4] 89.8% | [5] 97.8% | [6] 96.2% | [7] 113% | [8] 104% | [9] 82%

CN1CCN(Cc2ccc(NC(=O)c3cncc(C#Cc4cnc5ccc(OCCCS(C)(=O)=O)nn45)c3)cc2C(F)(F)F)CC1
active: [1] 1.01% | [2] 5.44% | [3] -80.5% | [4] -20.7% | [5] -79.6% | [6] -45.8% | [7] 0.237% | [8] -68.4% | [9] -27.6%

CCc1cc2c(cc1Cl)nc1c(=O)[nH]c(=O)nc-1n2CCOCC(C)(C)C
inactive: [1] 94.5% | [2] 57.4% | [4] 67.2% | [5] 75.5% | [6] 88.1% | [7] 71.8% | [8] 84.2% | [9] 73.3%
active: [3] -9.68%

C#Cc1nc(/C=C/C(=O)NO)cs1
active: [1] -59.8% | [3] -30.5% | [4] -48.6% | [5] -68.9% | [8] -87.3%
inactive: [2] 10.2% | [6] 52.9% | [7] 46.3% | [9] 42.6%

Brc1cc(-c2cc(-c3ccc4c(c3)OCCO4)[nH]n2)cs1
inactive: [1] 54.2% | [2] 15% | [3] 35.5% | [4] 51.6% | [5] 47.5% | [6] 62.6% | [7] 41.7% | [8] 41% | [9] 76.4%

C=C(C)[C@@H]1CC[C@]2(COCCCNCCCN)CC[C@]3(C)[C@H](CC[C@@H]4[C@@]5(C)CC[C@H](O)C(C)(C)[C@@H]5CC[C@]43C)[C@@H]12
active: [1] -80.8% | [2] -9.9% | [3] -83.8% | [4] -86.3% | [5] -90.9% | [6] -57.9% | [7] -85.2% | [8] -96.2% | [9] -0.281%

CC[C@]12CC(C(=O)OC)=C3Nc4ccccc4[C@@]34CCN(C14)[C@@H]1c3cc4c(cc3O[C@@H]1[C@H]2O)NC1=C(C(=O)OC)C[C@@]2(CC)C3N(CC[C@@]143)C[C@H]1O[C@H]12 (some centres not stated)
active: [2] 6.04% | [3] 5.67% | [5] -17.9% | [7] 9.12%
inactive: [1] 41.9% | [4] 22.2% | [6] 29.4% | [8] 15.5% | [9] 24.8%

c1ccc(-c2cn3c(-c4c[nH]c5ccccc45)csc3n2)cc1
inactive: [1] 94% | [2] 36.5% | [3] 69.6% | [4] 61.7% | [5] 83.2% | [6] 79.6% | [7] 77.6% | [8] 81.9% | [9] 54.2%

Cc1[nH]c(C(=O)Nc2ccccc2OCc2cccc(C(=O)NC3CCCNC3)c2)c(Cl)c1Cl (configuration not stated)
active: [1] -89% | [2] -38.9% | [3] -68.4% | [4] -68% | [5] -69.4% | [7] -87.9% | [8] -84.6%
inactive: [6] 25.1% | [9] 94.6%

Cc1ccc([C@H]2c3[nH]c4ccccc4c3C[C@H]3C(=O)N(CCCCCCC(=O)NO)CC(=O)N23)s1
inactive: [1] 71.5% | [2] 35.8% | [3] 22.9% | [4] 72.2% | [5] 59.7% | [6] 88.5% | [7] 78.1% | [8] 58% | [9] 53.5%

COc1ccc(N2CCN(C3=C(Cl)C(=O)c4ncccc4C3=O)CC2)cc1
inactive: [3] 23.7% | [4] 62.5% | [5] 15.2% | [6] 86% | [7] 108% | [8] 89.6% | [9] 24.6%
active: [1] 5.58% | [2] 6.59%

CNC(=O)c1cc(N2CCc3cc(NC(=O)Nc4ccc(N5CCOCC5)c(C(F)(F)F)c4)ccc32)ccn1
inactive: [1] 27.2% | [3] 25.8% | [4] 47.6% | [6] 47.8% | [8] 24.1% | [9] 59.1%
active: [2] 7.92% | [5] -6.79% | [7] -21%

O=C(CCCCCCN1CC(=O)N2[C@@H](c3cccs3)c3[nH]c4ccccc4c3C[C@H]2C1=O)NO
inactive: [1] 90.2% | [2] 64.7% | [3] 27.2% | [4] 93.7% | [5] 89.3% | [6] 101% | [7] 96.9% | [8] 73.8% | [9] 66.9%

Cc1[nH]c(C(=O)Nc2ccccc2OCc2cccc(C(=O)NC3CCNC3)c2)c(Cl)c1Cl (configuration not stated)
inactive: [3] 74.2% | [5] 78.8% | [6] 74.8% | [9] 103%
active: [1] -84.8% | [2] 0.128% | [4] -57.8% | [7] -85% | [8] -75.6%

Cc1ccc(NC(=O)/C=C/c2ccc(OCCCOc3ccc4c(C)cc(=O)oc4c3)cc2)cc1
inactive: [1] 60.6% | [2] 90.7% | [3] 44.8% | [4] 54.6% | [5] 44.1% | [6] 39.1% | [7] 50.1% | [8] 57.8% | [9] 69.8%

CCCCCCNC(=O)Oc1ccc(/C(=C(/C)c2ccc(Cl)cc2)c2ccc(OCCN3CCCCCC3)cc2)cc1
inactive: [1] 86.3% | [3] 75.4% | [4] 76.1% | [5] 44.1% | [6] 77.2% | [7] 70% | [8] 67% | [9] 75.1%
active: [2] 8.93%

O=c1c2cc(-c3ccc(F)cc3F)ccc2n(O)c(=O)n1-c1cccc(C(F)(F)F)c1
inactive: [1] 25.5% | [6] 17.4% | [8] 21.1%
active: [2] 3.41% | [3] -12.2% | [4] -10.3% | [5] 3.38% | [7] -11.2% | [9] -8.3%

N#C/C(=C\c1ccc(-c2ccc(Cl)cc2)o1)C(=O)Nc1ncc(Cc2ccc(Br)cc2)s1
active: [1] 9.81% | [3] -34.1% | [4] 3.41% | [7] -2.23% | [8] 1.63%
inactive: [2] 42.7% | [5] 33.1% | [6] 33.2% | [9] 46.6%

COc1ccc(/C=N/NC(=O)CSc2nc(-c3cnccn3)cc(-c3cccs3)c2C#N)cc1
inactive: [1] 61.7% | [2] 79.5% | [3] 91.9% | [4] 70.5% | [5] 39.7% | [6] 83.5% | [7] 80.3% | [8] 39.1% | [9] 95.9%
